The values below come from PubChem BioAssay (NCATS).

Records with an inconclusive call do not appear. Entries that show only a call come without a potency. Active and inactive are the calls of the source. The call rests on the fitted dose curve; in most records, active means well fitted inhibition curve with a large enough effect; inconclusive means small, poorly fitted or top-dose-only effect; inactive means no such curve, though single readings can be large or run the other way.
Potency means the concentration at half of the fitted maximal effect.

This experiment is described as follows: qHTS to identify inhibitors of the type 1 interferon - major histocompatibility complex class I in skeletal muscle: primary screen against the NCATS Mechanism Interrogation Plate v5.0 (MIPE) Libary (AID 1347411). Further: nearly all actives have a fitted effect of over 65% in size. The following applies: iHSKM cells + IFN-b, HiBiT-tagged MHC-I luminescence, 24 h; series mostly up to 45.8 µM. A digest of the protocol:
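Seed engineered human myoblasts (HLA-B HiBit) in medium without dexamethasone containing 4 ng/ml IFN-beta; after 1 hr add compound titrations (top 46 uM final). Incubate 24 hrs at 37 C, lyse 10 min with HiBiT reagent, read luminescence.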
(In general: Quantitative high-throughput screening tests each substance at several concentrations.)
As to `c1nc2nc(Nc3ccc(N4CCOCC4)cc3)nc(NC3CCCCC3)c2[nH]1`, the Potency is 2.94 µM (active).
On to `CC(C)C[C@H](NC(=O)CNC(=O)c1cc(Cl)ccc1Cl)B(O)O`, for which the Potency was 0.104 µM (active).
Take `CN1c2cc(O)c(N=NC(N)=O)cc2CC1S(=O)(=O)O` (stereo not given): the Potency result is “inactive”.
The same measure for `CC(C)CC(=O)Nc1n[nH]c2c1CN(C(=O)C1CCN(C)CC1)C2(C)C`: 1.04 µM (active); for `O=C(NCCCNc1nc(Nc2cccc(NC(=O)N3CCCC3)c2)ncc1I)c1cccs1`: “inactive”.
The entry for `Nc1nc(-c2nn(Cc3ccccc3F)c3ncccc23)nc(N)c1N1CCOCC1` is “inactive”.
The same measure for `Nc1nc(NCCNc2ncc(-n3ccnc3)c(-c3ccc(Cl)cc3Cl)n2)ccc1[N+](=O)[O-]`: 14.7 µM (active); for `O=C(O)CCCc1c[nH]c2ccccc12`: “inactive”; for `CN(c1ncccc1CNc1nc(Nc2ccc3c(c2)CC(=O)N3)ncc1C(F)(F)F)S(C)(=O)=O`: 4.66 µM (active).
Turning to `O=C(NCCS(=O)(=O)c1ccc(C(F)(F)F)cn1)c1ccc(Cl)cc1`, the Potency entry was “inactive”.
For `COc1ccc(CC2SC(=O)NC2=O)cc1C(=O)NCc1ccc(C(F)(F)F)cc1` (stereo not given), the Potency result is “inactive”.
Turning to `C[C@@H](Oc1cc(-c2cnn(C3CCNCC3)c2)cnc1N)c1c(Cl)ccc(F)c1Cl`, the Potency was 14.7 µM (active).
The same measure for `CC(=O)OCCN1C(=O)c2c(C)nc3ccc(S(=O)(=O)N4CCOCC4)cc3c2C1=O`: “inactive”; for `O=C(O)[C@H](Cc1c[nH]c2ccccc12)N1C(=O)c2ccccc2C1=O`: “inactive”; for `COC(=O)C[C@](O)(CCCC(C)(C)O)C(=O)O[C@@H]1C(OC)=C[C@]23CCCN2CCc2cc4c(cc2[C@H]13)OCO4`: 0.093 µM (active).
